Hits are enriched below; roughly 1.5% of the tested compounds scored in any of these assays.
VHR inh abs: blocks human VHR1 dual specificity phosphatase | recombinant VHR phosphatase, pNPP absorbance | actives 0.52% (n = 290,000) | P51452 | inhibition, % at 13.3 µM; in the data active means inhibition above about 50%
SARS 3CLpro inh: SARS-CoV 3CLpro protease inhibition | P0C6X7 | recombinant SARS-CoV 3CLpro, quenched FRET peptide cleavage | inhibition, % at 6 µM | actives 0.14% (n = 290,000) | AID 1706; in the data active means inhibition above about 12%
RecA intein inh: blocks M. tuberculosis RecA intein splicing. inhibition, % (test concentration not listed). cell-free RecA intein splicing, fluorescence. P9WHJ3. actives 0.75% (n = 290,000); in the data active means inhibition above about 30%
Target sequence (P9WHJ3 whole entry, looked up): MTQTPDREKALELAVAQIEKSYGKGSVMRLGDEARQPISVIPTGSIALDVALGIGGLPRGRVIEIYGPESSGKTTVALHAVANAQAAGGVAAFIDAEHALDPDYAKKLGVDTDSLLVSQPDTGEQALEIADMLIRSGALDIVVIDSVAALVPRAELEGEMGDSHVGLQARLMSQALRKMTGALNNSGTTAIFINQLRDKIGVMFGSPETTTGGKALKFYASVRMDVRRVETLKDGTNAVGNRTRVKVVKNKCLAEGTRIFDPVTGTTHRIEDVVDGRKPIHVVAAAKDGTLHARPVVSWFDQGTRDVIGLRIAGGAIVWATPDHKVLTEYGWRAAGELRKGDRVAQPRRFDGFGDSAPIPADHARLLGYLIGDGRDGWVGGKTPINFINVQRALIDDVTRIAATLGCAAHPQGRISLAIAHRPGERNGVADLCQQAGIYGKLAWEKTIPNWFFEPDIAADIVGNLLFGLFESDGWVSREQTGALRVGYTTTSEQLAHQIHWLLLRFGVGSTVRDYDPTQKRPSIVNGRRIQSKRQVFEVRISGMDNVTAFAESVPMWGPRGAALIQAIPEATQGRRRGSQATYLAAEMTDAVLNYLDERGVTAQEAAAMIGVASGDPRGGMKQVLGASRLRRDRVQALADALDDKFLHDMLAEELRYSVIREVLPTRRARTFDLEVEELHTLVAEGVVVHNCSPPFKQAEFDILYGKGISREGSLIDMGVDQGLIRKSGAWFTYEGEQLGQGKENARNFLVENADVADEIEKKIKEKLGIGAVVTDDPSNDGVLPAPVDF
CCHF vOTU inh-1: blocks the CCHF virus ovarian tumor domain protease. actives 0.55% (n = 370,000). CCHFV vOTU protease, Pep-AMC fluorescence. inhibition, % at 11.5 µM
CCHF vOTU inh-2: CCHFV vOTU protease inhibition, confirmation | shares compounds with CCHF vOTU inh-1 | Recombinant CCHFV vOTU, Pep-AMC fluorescence | inhibition, % at 11.5 µM | actives 17% (n = 1,900) | AID 686976
Large screens that a line does not name were inactive (follow-up assays come after a bar, where shown). Unless noted, no stated cut-off is given here; in the data, active means inhibition above about 30%; inactive means the rest.

Cc1onc(-c2c(Cl)cccc2Cl)c1C(=O)NC1CCCCC1	none
Cc1[nH]n(-c2ncc(-c3ccc(Cl)cc3)s2)c(=O)c1C(c1ccc(Cl)cc1)C(C#N)C#N (stereo not given)	none (no result: CCHF vOTU inh-1)
O=C(Cn1cc(COC(=O)c2c3ccccc3cc3ccccc23)nn1)c1ccc(O)cc1	CCHF vOTU inh-1 34 (no result: VHR inh abs, SARS 3CLpro inh, RecA intein inh) | CCHF vOTU inh-2 inactive
CCCCCCCCN1C(=O)[C@@H](CC(=O)NCCc2ccccc2OC)C[C@@]2(C(=O)OC)C1=C[C@H](COCc1ccccc1)O[C@@H]2C	none (no result: VHR inh abs, SARS 3CLpro inh, RecA intein inh)
O=c1c2[nH]cnc2n(-c2cccc(Br)c2)c(=O)n1Cc1ccccc1	none
CC(=O)Nc1ccc(S(=O)(=O)Nc2ccccc2C(=O)N2CCCC2)cc1	CCHF vOTU inh-1 30 | CCHF vOTU inh-2 inactive
Nc1ccc2nc(-c3ccc(-c4nc5ccc(N)cc5[nH]4)cc3)[nH]c2c1	CCHF vOTU inh-1 36 | CCHF vOTU inh-2 inactive
O=C(N=C1c2ccccc2CN1c1ccc(F)c(Cl)c1)c1cccnc1Cl	none
CC(C)(C)NC(=O)C(c1ccc(-c2ccccc2)cc1)n1c(=O)c(-c2ccco2)nc2ccccc21 (stereo not given)	CCHF vOTU inh-1 32 (no result: VHR inh abs, SARS 3CLpro inh, RecA intein inh) | CCHF vOTU inh-2 inactive
COc1ccc(-c2cccc(C(=O)Nc3ccc(C)cc3)c2)cc1	CCHF vOTU inh-1 31 | CCHF vOTU inh-2 inactive
COc1ccc(C(=O)NCC(=O)OCc2c(Cl)cccc2Cl)cc1OC	none (no result: VHR inh abs, SARS 3CLpro inh, RecA intein inh)
COc1ccc(F)cc1-c1cc(C(=O)Nc2ccc(NC(C)=O)cc2)[nH]n1	none (no result: VHR inh abs, SARS 3CLpro inh, RecA intein inh)
CC1=C(C(=O)N2CCCC(C(=O)c3cccc(C(F)(F)F)c3)C2)OCCO1 (stereo not given)	none
O=C(O)CN1C(=O)/C(=C\c2cccc(OCc3ccc(F)cc3)c2)SC1=S	CCHF vOTU inh-1 36 | CCHF vOTU inh-2 inactive
CCCCCCNC(=O)OC12CN(C(=O)OC(C)C)N(C(=O)OC(C)C)CC1(O)CN(S(=O)(=O)c1ccc(C)cc1)C2 (stereo not given)	CCHF vOTU inh-1 37 (no result: VHR inh abs, SARS 3CLpro inh, RecA intein inh) | CCHF vOTU inh-2 inactive
CCCCCNC(=O)C(c1ccc(C(F)(F)F)cc1)n1c(=O)c(-c2ccco2)nc2ccccc21 (stereo not given)	CCHF vOTU inh-1 31 (no result: VHR inh abs, SARS 3CLpro inh, RecA intein inh) | CCHF vOTU inh-2 inactive
CCCCn1c(NC(=O)c2ccccc2Cl)c(C#N)c2nc3ccccc3nc21	none
Cc1[nH]n(-c2ccccc2)c(=O)c1/C=N/O	none
CC1(C(=O)NCc2cccc(C(F)(F)F)c2)CCN1CCc1ccccc1 (stereo not given)	CCHF vOTU inh-1 31 (no result: VHR inh abs, SARS 3CLpro inh, RecA intein inh) | CCHF vOTU inh-2 inactive
CC(=O)N1CCOc2ccc(S(=O)(=O)Nc3cccc(C)c3)cc21	CCHF vOTU inh-1 31 | CCHF vOTU inh-2 inactive
COCCNC(=S)N(CCc1c(C)[nH]c2ccc(C)cc12)Cc1ccco1	none
CSc1ccc(CN2CCC2(C)C(=O)NCc2cccc(C(F)(F)F)c2)cc1 (stereo not given)	none (no result: VHR inh abs, SARS 3CLpro inh, RecA intein inh)
CCOc1cc(N2CCOCC2)c(OCC)cc1NC(C)C(=O)N1CCN(CC)CC1 (stereo not given)	CCHF vOTU inh-1 31 | CCHF vOTU inh-2 inactive
CN(C)c1ccc(/C=N/NC(=O)c2cc(=O)[nH]c3ccccc23)cc1	CCHF vOTU inh-1 32 | CCHF vOTU inh-2 inactive
COc1ccc(C2CC(=O)C(c3ccc(Cl)cc3)=CN2Cc2ccccc2)cc1 (stereo not given)	none (no result: VHR inh abs, SARS 3CLpro inh, RecA intein inh)
Cc1c(/C=N/NC(N)=O)c2ccccn2c1C(=O)c1ccncc1	CCHF vOTU inh-1 32 | CCHF vOTU inh-2 inactive
CSc1ccc(N2C(=O)NC3(CCCCC3)C2=O)cc1	none
Cc1nn(C(C)C(=O)Nc2ccccc2Cl)c(=O)c2nn(-c3ccccc3)c(C)c12 (stereo not given)	none
O=C(NCc1ccc(OC(F)(F)F)cc1)C1CC(c2c(Cl)cccc2Cl)=NO1 (stereo not given)	CCHF vOTU inh-1 30 | CCHF vOTU inh-2 inactive
OCCN1CCN(CCCN2c3ccccc3Sc3ccc(C(F)(F)F)cc32)CC1	none
O=C1NCCCc2c1oc1cc(Br)c(O)c(Br)c21	none
COCCCn1c(N)c(C(=O)Nc2sc3c(c2C(=O)OC)CCCC3)c2nc3ccccc3nc21	CCHF vOTU inh-1 35 | CCHF vOTU inh-2 inactive
CCOC(=O)/C(C#N)=N/Nc1ccc(S(=O)(=O)N2CCc3ccccc32)cc1	none
O=C(N[C@H](Cc1ccc(Cl)cc1)C(=O)O)OCC1c2ccccc2-c2ccccc21	none
CC(CC(=O)c1ccccc1)=NCCCN=C(C)CC(=O)c1ccccc1	CCHF vOTU inh-1 35 (no result: VHR inh abs, SARS 3CLpro inh, RecA intein inh) | CCHF vOTU inh-2 inactive
Cc1ccc(Cl)cc1N1CCN(C(=O)COc2ccc3c(c2)CCC3)CC1	CCHF vOTU inh-1 30 | CCHF vOTU inh-2 inactive
Cc1cccc(C)c1NC(=O)C(c1ccccc1)n1c(=O)c(-c2ccccc2)nc2ccccc21 (stereo not given)	none (no result: VHR inh abs, SARS 3CLpro inh, RecA intein inh)
Nc1cnn(Cc2ccccc2F)c1	CCHF vOTU inh-1 34 | CCHF vOTU inh-2 inactive
CCc1c(C)nc2c(C)cccc2c1SCCC#N	CCHF vOTU inh-1 33 | CCHF vOTU inh-2 inactive
Cc1cc(Nc2ccc(F)cc2)c2ccccc2n1	none (no result: VHR inh abs, SARS 3CLpro inh, RecA intein inh)
CC(=O)c1ccc(N2CCN(C(=O)COc3ccc4c(c3)CCC4)CC2)cc1	none
Cc1ccc(N/C=C2/Sc3ccccc3NC2=O)cc1	CCHF vOTU inh-1 31 | CCHF vOTU inh-2 inactive
CCN1CCN(C(=O)c2ccc(N3CC4CC(C3)c3cccc(=O)n3C4)c(NC(=O)c3cc(OC)cc(OC)c3)c2)CC1 (stereo not given)	none
N/C(=N\S(=O)(=O)c1cc(C(F)(F)F)cc(C(F)(F)F)c1)c1ccncc1	none
CC(=O)c1cccc(NC(=O)/C(=C/c2ccco2)NC(=O)c2ccco2)c1	CCHF vOTU inh-1 37 | CCHF vOTU inh-2 inactive
CCn1c(COc2ccccc2C)nnc1SCC(=O)NCc1ccccc1	none
CN1C(=O)C(=Cc2ccc(N3CCOCC3)o2)C(=O)N(C)C1=O	CCHF vOTU inh-1 30 | CCHF vOTU inh-2 inactive
CC1(C(=O)NCc2ccc(C(F)(F)F)cc2)CCN1Cc1c(F)cccc1F (stereo not given)	CCHF vOTU inh-1 31 (no result: VHR inh abs, SARS 3CLpro inh, RecA intein inh) | CCHF vOTU inh-2 inactive
COC(=O)C1=C(C)N(Cc2ccccc2C(F)(F)F)C(=NCc2ccc(OC)cc2)NC1c1cccc(Cl)c1 (stereo not given)	none (no result: VHR inh abs, SARS 3CLpro inh, RecA intein inh)
Nc1nc(Nc2ccccc2)nc(NCc2ccco2)c1[N+](=O)[O-]	none
O=C1Nc2ccc([N+](=O)[O-])cc2C1(O)N1CCCCCC1 (stereo not given)	CCHF vOTU inh-1 30 | CCHF vOTU inh-2 inactive
CCCCCc1cc(=O)oc2c(C(CCN3CCCCC3)c3ccc4c(c3)OCO4)c(OC)cc(OC)c12 (stereo not given)	none (no result: SARS 3CLpro inh)
Cc1ccc2nc(NC(=O)CSCC(=O)OCC(=O)c3ccccc3)sc2c1	CCHF vOTU inh-1 35 | CCHF vOTU inh-2 inactive
CCC(=O)N1CCCC(C)(C(=O)Nc2ccc(OC(F)F)cc2)C1 (stereo not given)	CCHF vOTU inh-1 31 (no result: VHR inh abs, SARS 3CLpro inh, RecA intein inh) | CCHF vOTU inh-2 inactive
CCN1C(=O)C(NC(C)=O)c2cc(OC)ccc21 (stereo not given)	none
Cc1ccc(NC(=O)CCS(=O)(=O)c2ccccc2)cc1S(=O)(=O)N1CCCCCC1	none (no result: VHR inh abs, SARS 3CLpro inh, RecA intein inh)
O=C(CCC(=O)N1CCN(C2c3ccccc3-c3ccccc32)CC1)Nc1nnc(C(F)(F)F)s1	none (no result: VHR inh abs, SARS 3CLpro inh, RecA intein inh)
